This passage reports AC50 and outcome results from PubChem BioAssay (EPA / NIEHS).

Inconclusive results are not listed. Activity calls are given as the source filed them. Rule for the calls: active = hit-call score of the fitted dose curve at least 0.9, where 1 is the maximum; inconclusive = response in the unintended direction; inactive = score below 0.9.

Tested on in the first test: not listed separately
The experiment in a line: NVS_IC_rCaDHPRCh_L: NovaScreen (NVS) Ion Channel Assay for rat Calcium Channel, Type L, Dihydropyridine Site (CaDHPRCh_L) (AID 2283320). Summed up: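 Radioligand binding to dihydropyridine site on rat cortical membranes, filter-based scintillation counting, 1 h after dosing. Screened in duplicate at 25 uM; actives rerun in concentration-response up to 50 uM. Loss of signal versus DMSO baseline.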
Usually AC50 stands for the midpoint of the concentration-response curve, whichever way the signal moves. As for `CC(=O)NC1(c2cccc(F)c2)CCN(CC[C@@]2(c3ccc(Cl)c(Cl)c3)CN(c3ccccc3)C(=O)CO2)CC1`, the AC50 was 2.24 µM (active). As to `Cc1oc(-c2ccccc2)nc1CCOc1ccc(C[C@H](Nc2ccccc2C(=O)c2ccccc2)C(=O)O)cc1`, the AC50 is 25 µM (active). Same read-out and setting: next, `CCCOc1sc(C(=O)N2CCC(c3cc(CN)ccc3F)CC2)c(C)c1Br`: 14.7 µM (active). `ClC1=C(Cl)C(Cl)(Cl)C(Cl)=C1Cl`: the outcome was inactive.

The next test concerns the target Sodium channel protein type 1 subunit alpha (Rattus norvegicus) (UniProt P04774). Put plainly: NVS_IC_rNaCh_site2: NovaScreen (NVS) Ion Channel Assay for rat Sodium Channel, Site 2 (NaCh) (AID 2283322).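 Note: hit means loss of radioligand binding signal relative to DMSO so AC50 marks displacement.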 Summed up: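 Membranes: rat forebrain. Format: competitive radioligand displacement, filter separation, scintillation readout, 1 h exposure. Primary screen in duplicate at 25 uM; actives retested in concentration series.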
For `O=C(O)Cc1cc(I)c(Oc2cc(I)c(O)c(I)c2)c(I)c1`, the result was inactive. On the same count and under the same terms, the entry for `CC[C@H](c1ccc(O)cc1)[C@@H](CC)c1ccc(O)cc1` is “inactive”. Turning to `Nc1cccc2c(N)cccc12`, the AC50 was 18.5 µM (active). Still for that read-out and setting: the figure for `CC(=O)NC1(c2cccc(F)c2)CCN(CC[C@@]2(c3ccc(Cl)c(Cl)c3)CN(c3ccccc3)C(=O)CO2)CC1` is 0.449 µM (active); for `CCCCCCCCCCCCCC[N+](C)(C)C` it is 8.44 µM (active); for `Cc1oc(-c2ccccc2)nc1CCOc1ccc(C[C@H](Nc2ccccc2C(=O)c2ccccc2)C(=O)O)cc1` it is 25 µM (active). For `OC1CCCCC1`, the outcome was inactive. Turning to `CCCOC(=O)c1ccc(O)cc1`, the AC50 is 31.2 µM (active). With `NC(=O)N(O)[C@@H]1C=C[C@H](Oc2cccc(Oc3ccc(F)cc3)c2)C1`, the call was inactive. Regarding `CCN(CC)CCNc1ccc(CNC=O)c2sc3ccc(OC)cc3c(=O)c12`, the AC50 was 12.7 µM (active). Still for that read-out and setting: next, `CC#C[C@]1(O)CC[C@H]2[C@@H]3CCC4=CC(=O)CCC4=C3[C@@H](c3ccc(N(C)C)cc3)C[C@@]21C`: 6.71 µM (active); `CCC(=C(c1ccc(O)cc1)c1ccc(OCCN(C)C)cc1)c1ccccc1`: 4.03 µM (active).

As to `CCCOc1sc(C(=O)N2CCC(c3cc(CN)ccc3F)CC2)c(C)c1Br`, the AC50 was 1.01 µM (active).
